This note sets out measurements from ChEMBL document CHEMBL1157539, “Thousands of chemical starting points for antimalarial lead identification” (Nature, 2010).

This experiment has as its system HepG2. Put plainly: GSK_TCMDC: Percent inhibition of human HepG2 cell line. Test compounds present at 10uM. In kind it is functional.
What is called Inhibition is the share of the control response that was lost under treatment. Lower therefore signals a weak effect. In turn, `CSc1cccc(NC(=O)c2cc3ccccc3oc2=O)c1` returned an Inhibition of 0%. With `COc1cc(CNCCC(C)C)ccc1OCc1cccc(COc2ccc(CNCCC(C)C)cc2OC)c1.Cl`, the Inhibition was 97%. The value for `Cc1ccoc1C(=O)Nc1cccc(-c2cccc(-c3nc4ccccc4[nH]3)c2)c1` was 43%; that for `CC1CN(S(=O)(=O)c2ccc(NC(=O)c3cc(-c4ccccc4O)n[nH]3)cc2)CC(C)O1` (centres undefined) was 21%; that for `COc1cccc(Nc2c(C(N)=O)cnc3ccc(-c4ccccc4)cc23)c1` was 2%. The value for `CCCC(=O)c1cnc2cc(O)ccc2c1Nc1ccccc1C` was 14%. For the compound `CNC(=O)c1ccccc1Nc1nc(Nc2cccnc2)ncc1C.Cl`, the Inhibition worked out at 17%. With `NC(=O)c1ccccc1OCC(=O)Nc1ccc(-c2cccc(-c3nc4cc(C(F)(F)F)ccc4[nH]3)c2)cc1` the figure was 51%. The value for `CC(c1cccc(Nc2nccc(-c3c(-c4cccc(NC(=O)c5c(F)cccc5F)c4)nn4ccccc34)n2)c1)S(C)(=O)=O` (centres undefined) was 76%. For the compound `Cc1ccc(Cn2ncc(NC3CCNCC3)c(Cl)c2=O)cc1NC(=O)Nc1ccc(-c2ccccc2)cc1.O=C(O)C(F)(F)F`, the Inhibition is reported as 18%. As for `CCCCCCOc1ccc(C(=O)NCCCC2CCN(CCCCCNC(=O)C=Cc3ccc(Cl)c(Cl)c3)CC2)cc1`, the Inhibition stood at 22%. With `O=S(=O)(Nc1ccc(CCN2CCCCC2CCN2CCCC2)cc1)c1cccc2cccnc12` (centres undefined) the figure was 20%; with `Cc1ccc(NC(=O)c2cccc(N3CCN(c4ccncc4)CC3)c2)cc1F.O=C(O)C(F)(F)F`, 43%. With `COc1cccc(CNC(=O)c2cccc(-c3cccc(CN4CCC(N5CCCC5)CC4)c3)n2)c1.O=C(O)C(F)(F)F` the figure was 22%.
